We go through twelve compounds from ChEMBL document CHEMBL3433997, “St. Jude Leishmania screening dataset” (2016).

What all share (assay type): functional
Assay [1] deals with Solute carrier family 2, facilitated glucose transporter member 1 (Homo sapiens) (UniProt P11166). The experiment in a line: ST_JUDE_LEISH: Cytotoxicity at 2uM final concentration against transgenic Leishmania Mexicana promastigotes LmGLUT1 that are glucose transport deficient and complemented with the human glucose transporter GLUT1. Activity is measured by DNA content using SYBR green in vitro.
Chain of Solute carrier family 2, facilitated glucose transporter member 1 (Homo sapiens) (P11166 whole entry): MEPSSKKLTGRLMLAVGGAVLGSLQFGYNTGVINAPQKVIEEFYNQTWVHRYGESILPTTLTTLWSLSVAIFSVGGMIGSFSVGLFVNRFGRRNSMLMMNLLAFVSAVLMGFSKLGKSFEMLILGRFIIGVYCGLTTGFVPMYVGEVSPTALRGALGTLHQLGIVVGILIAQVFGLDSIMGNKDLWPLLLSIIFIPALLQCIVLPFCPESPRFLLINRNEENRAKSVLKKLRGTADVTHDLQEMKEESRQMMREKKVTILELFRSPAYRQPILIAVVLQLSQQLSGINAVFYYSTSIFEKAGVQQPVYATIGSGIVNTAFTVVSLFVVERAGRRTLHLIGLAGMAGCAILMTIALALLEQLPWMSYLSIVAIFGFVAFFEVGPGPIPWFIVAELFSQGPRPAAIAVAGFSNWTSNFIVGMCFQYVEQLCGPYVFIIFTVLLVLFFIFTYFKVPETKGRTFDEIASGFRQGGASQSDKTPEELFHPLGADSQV

For assay [2], the target named is Hexose transporter 1 (Plasmodium falciparum) (UniProt O97467). Kind of assay: ST_JUDE_LEISH: Cytotoxicity at 2uM final concentration against transgenic Leishmania Mexicana promastigotes LmPfHT that are glucose transport deficient and complemented with the Plasmodium falciparum hexose transporter. Activity is measured by DNA content using SYBR green in vitro.
In assay [3] the target is Glucose transporter (Leishmania mexicana) (UniProt O61059). Kind of assay: ST_JUDE_LEISH: Cytotoxicity at 2uM final concentration against transgenic Leishmania Mexicana promastigotes LmGT2 that are glucose transport deficient and complemented with the L. Mexicana glucose transporter 2. Activity is measured by DNA content using SYBR green in vitro.

The structures appear in SMILES notation.

Usually inhibition stands for the relative decrease from the control value, in per cent. With `CNC(=O)c1cnc(Nc2ccc(N3CCN(C)CC3)cc2)nc1Nc1cccc([N+](=O)[O-])c1`, the inhibition was 2.86% in assay [1], -0.17% in assay [2] and 1.22% in assay [3].

`COc1ccc(CNC2Cc3ccccc3C2)cc1-c1ccc(S(=O)(=O)NCCc2ccccn2)s1`: the inhibition stood at 0.76% in assay [1], 0.03% in assay [2] and 2.04% in assay [3].

For `CCn1c(Sc2ccc([N+](=O)[O-])c(C#N)c2)nnc1-c1ccc(Cl)cc1`, the inhibition came out at 9.05% in assay [1], 7.38% in assay [2] and 12.8% in assay [3].

On to `COc1ccc(NC(=O)[C@H](CC(C)C)Nc2cc(C)nc(NCCc3ccc(F)cc3)n2)cc1`, for which the values for the inhibition in assay [1], in assay [2] and in assay [3] were 5.65%, 4.09% and 3.65%, respectively.

`c1cc(CN2CCC(CCN3CCCCC3)CC2)cc(-c2cccc(-c3nc4ccccc4[nH]3)c2)c1`: the inhibition in assay [1] was 2.17%; in assay [2], 2.55%; in assay [3], 3.39%.

Consider `COc1ccc(NC(=O)CCNc2cc(C)nc(NCCc3ccc(F)cc3)n2)cc1`, for which the inhibition in assay [1] is -0.52%; in assay [2], 0.39%; in assay [3], -0.01%.

Take `O=C(/C=C/c1ccc(Cl)c(Cl)c1)NCCCCCN1CCCN(C(=O)Nc2cccc(Cl)c2)CC1`: the inhibition in assay [1] amounted to 0.54%; in assay [2], 0.75%; in assay [3], 3.37%.

On to `COc1cc(NC(=O)N2CCc3ccc(OCCN(C(C)C)C(C)C)cc32)cc(C(F)(F)F)c1`, for which the results for the inhibition in assay [1], in assay [2] and in assay [3] were 1.98%, 1.73% and 2.06%, respectively.

For `N=C1NC(=O)C(=Cc2cn(-c3ccccc3)nc2-c2cccc(S(=O)(=O)N3CCCC3)c2)S1`, the inhibition in assay [1] came to 8.5%; in assay [2] it was 6.98%; in assay [3], 7.82%.

On to `CC(C)NCc1cccc(-c2ccc(NC(=O)c3cccc(C#N)c3)cc2)c1`, for which the inhibition in assay [1] came to 0.25%; in assay [2], 0.74%; in assay [3] it was 2.32%.

On to `CCN(CC)CCCNc1cc[n+]([O-])c2cc3ccccc3cc12`, for which the inhibition in assay [1] was -0.82%; in assay [2], -2.45%; in assay [3], -1.63%.

For `CCCOc1c(CCNCCCCNCCc2ccc3ccccc3c2OCCC)ccc2ccccc12`, the inhibition in assay [1] turned out to be 60.8%; in assay [2] it was 13.6%; in assay [3], 40.1%.
